Bioassay records as filed in PubChem BioAssay.
HIV Env fusion – blocks HIV Env-driven cell-cell fusion | inhibition, % at 12.3 µM | hit rate 1.1% among 360,000 | HeLa-JRFL Env/CEM21 cell fusion, luciferase;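 active means mean replicate inhibition score of at least 50 and every replicate individually at or above 50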
PAX8 reporter – lowers PAX8-driven luciferase in RMG-I cells | hit rate 1.2% among 360,000 | RMG-I TPO-luciferase reporter, SteadyGlo, 24 h | inhibition, % at 12.6 µM;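 active means mean replicate inhibition at least 60% with every replicate also reaching 60%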;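 further: luciferase light reporting Pax8 driven TPO promoter activity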
Shn3 3UTR inh – inhibitors of Schnurri-3 3'UTR reporter in osteoblasts; Clone20 osteoblast Shn3 3'UTR firefly luciferase, 24 h; inhibition, % at 12.5 µM; hit rate 0.52% among 360,000;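 active means mean inhibition of at least 75% with every replicate also reaching 75%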
N-glyco inh – blocks N-linked glycosylation in D54 reporter cells; D54 ERlucT glycosylation luciferase reporter, 24 h; percent of 100 nM tunicamycin response; reporter increase, % at 12.5 µM; hit rate 0.23% among 360,000; AID 588692;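 active means mean luciferase reporter signal, scaled so untreated is 0 and the glycosylation-blocking control 100, at or above a set limit in every replicate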;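 further: luciferase carries N-glycosylation sites so blocking glycosylation raises the light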
LMP1 NFkB inh – inhibitors of Epstein-Barr LMP1-induced NF-kappaB reporter; LMP1-induced NF-kappaB luciferase reporter cells, luminescence; hit rate 0.69% among 350,000; AID 504558; inhibition, % at 12.5 µM; in the data active means inhibition above about 41%
NSD2 inh – NSD2 (human) methyltransferase inhibition. O96028. NSD2 peptide methylation, AlphaScreen, 120 min. hit rate 0.54% among 310,000. inhibition, % at 12.5 µM; in the data active means inhibition above about 50%
Target sequence (O96028 whole entry, looked up): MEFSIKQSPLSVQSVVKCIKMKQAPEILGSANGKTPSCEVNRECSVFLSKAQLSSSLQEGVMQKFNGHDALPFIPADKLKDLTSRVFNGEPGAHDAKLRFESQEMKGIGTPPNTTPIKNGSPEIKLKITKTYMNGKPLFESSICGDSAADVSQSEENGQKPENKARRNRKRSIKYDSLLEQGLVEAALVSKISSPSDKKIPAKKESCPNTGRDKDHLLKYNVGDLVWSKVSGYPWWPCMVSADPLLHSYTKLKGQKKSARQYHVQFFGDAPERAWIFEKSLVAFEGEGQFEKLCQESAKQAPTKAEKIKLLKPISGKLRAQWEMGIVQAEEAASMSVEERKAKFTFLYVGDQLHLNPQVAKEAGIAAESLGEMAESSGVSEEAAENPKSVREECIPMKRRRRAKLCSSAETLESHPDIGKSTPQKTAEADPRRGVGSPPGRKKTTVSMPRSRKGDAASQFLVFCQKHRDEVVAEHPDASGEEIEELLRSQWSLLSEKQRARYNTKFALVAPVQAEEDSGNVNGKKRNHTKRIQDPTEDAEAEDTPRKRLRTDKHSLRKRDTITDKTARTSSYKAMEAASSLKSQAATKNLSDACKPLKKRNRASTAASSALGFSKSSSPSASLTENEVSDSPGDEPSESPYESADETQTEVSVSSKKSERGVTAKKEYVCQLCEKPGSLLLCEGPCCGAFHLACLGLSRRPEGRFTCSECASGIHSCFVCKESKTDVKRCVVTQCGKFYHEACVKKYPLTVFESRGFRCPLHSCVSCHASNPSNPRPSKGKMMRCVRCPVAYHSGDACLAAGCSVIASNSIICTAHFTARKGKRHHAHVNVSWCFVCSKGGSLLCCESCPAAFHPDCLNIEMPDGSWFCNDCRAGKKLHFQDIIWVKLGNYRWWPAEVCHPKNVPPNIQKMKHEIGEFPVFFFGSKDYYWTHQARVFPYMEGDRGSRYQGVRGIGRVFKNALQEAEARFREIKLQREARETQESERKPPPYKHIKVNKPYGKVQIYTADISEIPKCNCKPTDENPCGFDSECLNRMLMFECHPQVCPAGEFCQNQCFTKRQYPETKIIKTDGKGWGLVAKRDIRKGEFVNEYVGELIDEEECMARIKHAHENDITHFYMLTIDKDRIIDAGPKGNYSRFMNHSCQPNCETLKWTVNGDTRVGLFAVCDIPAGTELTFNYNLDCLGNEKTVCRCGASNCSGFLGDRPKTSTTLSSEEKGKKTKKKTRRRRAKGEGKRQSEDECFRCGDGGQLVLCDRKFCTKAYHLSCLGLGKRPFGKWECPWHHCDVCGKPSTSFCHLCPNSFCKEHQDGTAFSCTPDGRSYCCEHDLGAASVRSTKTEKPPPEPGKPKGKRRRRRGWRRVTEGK
Hits are given with their value; ! = not active in a repeat. In the library only some 2.8% were active in any assay of this set; here they are far more common.

`Cc1csc(N(C(=O)c2ccccc2F)c2ccccc2)n1` gave HIV Env fusion inactive, PAX8 reporter inactive, Shn3 3UTR inh inactive, N-glyco inh inactive, LMP1 NFkB inh inactive and NSD2 inh inactive.
O=C(Nc1ccc(N2CCN(C(=O)c3cccs3)CC2)cc1)c1ccco1 was read as HIV Env fusion inactive, PAX8 reporter inactive, Shn3 3UTR inh inactive, N-glyco inh inactive, LMP1 NFkB inh inactive and NSD2 inh inactive.
`COC(=O)[C@]12CCCCC=C1N(Cc1ccc3c(c1)OCO3)C(=O)[C@H](CC(=O)N1CCN(C(=O)c3ccco3)CC1)C2` gave HIV Env fusion inactive and PAX8 reporter inactive.
For C[C@H]1CN([C@@H](C)CO)C(=O)c2cccc(NC(=O)c3ccncc3)c2O[C@@H]1CN(C)Cc1ccccc1 the results were HIV Env fusion inactive.
Screening CC(C)NC(=O)N(C)C[C@@H]1Oc2ccc(NC(=O)CCCN(C)C)cc2C(=O)N([C@H](C)CO)C[C@@H]1C returned PAX8 reporter inactive.
Screening Cc1ccc(S(=O)(=O)N[C@H]2CC[C@H](CCn3cc(C4(O)CCCC4)nn3)O[C@H]2CO)cc1 returned HIV Env fusion inactive and PAX8 reporter inactive.
Screening Nc1cc2c(cc1Br)[nH]c(=O)c1ccccc12 returned HIV Env fusion 82.9, PAX8 reporter inactive, Shn3 3UTR inh inactive, N-glyco inh inactive and LMP1 NFkB inh inactive.
For C[C@@H]1CCCCO[C@@H](CN(C)Cc2ccc(Cl)c(Cl)c2)[C@H](C)CN([C@H](C)CO)C(=O)c2cc(NC(=O)Nc3ccc(C(F)(F)F)cc3)ccc2O1 the results were HIV Env fusion inactive and PAX8 reporter 91.
For COc1ccc(C(=O)O/N=C(\N)c2ccccc2)cc1 the results were HIV Env fusion inactive, PAX8 reporter inactive, Shn3 3UTR inh inactive, N-glyco inh inactive, LMP1 NFkB inh inactive and NSD2 inh inactive.
Screening COc1ccccc1NC(=O)Oc1ccc(C(C)=O)cc1 returned HIV Env fusion 59, Shn3 3UTR inh inactive, N-glyco inh inactive, LMP1 NFkB inh inactive and NSD2 inh inactive.
Fc1ccc(-c2ccc(C3[C@@H]4CN(Cc5nccs5)C[C@H]3N4)cc2)cc1 (stereo partly drawn) was read as PAX8 reporter 62.9!.
For Cc1cc(F)ccc1S(=O)(=O)Nc1ccccc1C(=O)Nc1ccccc1-c1nc2ccccc2[nH]1 the results were Shn3 3UTR inh 91, N-glyco inh inactive, LMP1 NFkB inh inactive and NSD2 inh inactive.
`C[C@@H]1CN([C@@H](C)CO)C(=O)c2cc(/C=C/c3ccccc3)cnc2O[C@H]1CN(C)S(=O)(=O)c1cccs1` gave HIV Env fusion inactive.
Screening CCOC(=O)c1c(CS(=O)(=O)c2ccccc2)n(C)c2cc(Br)c(O)c(CN(C)C)c12 returned HIV Env fusion 66.9, PAX8 reporter inactive, Shn3 3UTR inh inactive, N-glyco inh inactive, LMP1 NFkB inh inactive and NSD2 inh inactive.
Screening CCCCCOC(=O)Cn1c(=O)c2c(nc(N3CCOCC3)n2C)n(C)c1=O returned HIV Env fusion inactive, PAX8 reporter inactive, Shn3 3UTR inh inactive, N-glyco inh inactive, LMP1 NFkB inh inactive and NSD2 inh inactive.
Screening Cc1nnc(NC(=O)C2CCCC2)s1 returned HIV Env fusion inactive, PAX8 reporter inactive, Shn3 3UTR inh inactive, N-glyco inh inactive, LMP1 NFkB inh inactive and NSD2 inh inactive.
For C[C@@H]1CN([C@H](C)CO)C(=O)c2cc(NC(=O)Nc3ccc(C(F)(F)F)cc3)ccc2O[C@@H](C)CCCCO[C@@H]1CN(C)S(=O)(=O)c1ccccc1 the results were HIV Env fusion inactive and PAX8 reporter inactive.
`C[C@@H](NC(=O)C[C@H]1C[C@@H]2c3cc(NC(=O)C4CCOCC4)ccc3O[C@@H]2[C@@H](CO)O1)c1ccccc1` gave HIV Env fusion inactive and PAX8 reporter inactive.
`COc1cc(-c2nc(-c3ccccc3)c(-c3cccs3)[nH]2)cc(OC)c1OC` gave HIV Env fusion inactive, Shn3 3UTR inh inactive, N-glyco inh 56.6, LMP1 NFkB inh inactive and NSD2 inh inactive.
CCN1CCN(C(=O)c2cc(COc3ccc4ncccc4c3)on2)CC1 was read as HIV Env fusion inactive, PAX8 reporter inactive, Shn3 3UTR inh inactive, N-glyco inh inactive, LMP1 NFkB inh inactive and NSD2 inh inactive.
`Cc1noc(C)c1S(=O)(=O)N(C)C[C@H]1OCCCC[C@@H](C)Oc2ccc(NS(=O)(=O)c3ccc(Cl)cc3)cc2C(=O)N([C@@H](C)CO)C[C@H]1C` gave HIV Env fusion inactive and PAX8 reporter 76.
Screening CC1(C)C2CC=C(/C=N/NC(=S)NCCc3ccccc3)C1C2 (stereo not drawn) returned HIV Env fusion 67.3, PAX8 reporter inactive, Shn3 3UTR inh inactive, N-glyco inh inactive, LMP1 NFkB inh inactive and NSD2 inh inactive.
O=C(NCC[C@@H]1CC[C@@H](NS(=O)(=O)c2cccc(F)c2)[C@H](CO)O1)C1CCCCC1 was read as HIV Env fusion inactive and PAX8 reporter inactive.
For Cc1ccc(Cl)cc1N1CCN(C(=O)c2noc(C)c2[N+](=O)[O-])CC1 the results were HIV Env fusion inactive, PAX8 reporter 105.3, Shn3 3UTR inh inactive, N-glyco inh inactive, LMP1 NFkB inh inactive and NSD2 inh inactive.
Screening Nc1ccc(SC(F)(F)F)cc1 returned HIV Env fusion inactive, PAX8 reporter inactive, Shn3 3UTR inh inactive, N-glyco inh inactive, LMP1 NFkB inh inactive and NSD2 inh inactive.
Screening C[C@@H]1CN([C@H](C)CO)C(=O)c2cc(NC(=O)Nc3ccc(F)cc3)ccc2O[C@@H](C)CCCCO[C@@H]1CN(C)Cc1ccc2c(c1)OCO2 returned HIV Env fusion inactive and PAX8 reporter 92.
CC(C)(C)N1C(=O)[C@H]2[C@@H](c3ccc(Br)cc3)N3C(=O)N(c4ccccc4)C(=O)[C@@]3(Cc3ccccc3)[C@H]2C1=O was read as HIV Env fusion 68, PAX8 reporter inactive, Shn3 3UTR inh inactive, N-glyco inh inactive and LMP1 NFkB inh inactive.
For CCn1c(/C=C/Nc2ccccc2)[n+](CC)c2ccc(Cl)cc21 the results were HIV Env fusion inactive, PAX8 reporter inactive, Shn3 3UTR inh inactive, N-glyco inh inactive, LMP1 NFkB inh inactive and NSD2 inh inactive.
`CCOc1cccc(CNc2nnnn2C)c1` gave HIV Env fusion inactive, PAX8 reporter inactive, Shn3 3UTR inh inactive, N-glyco inh inactive, LMP1 NFkB inh 79.1 and NSD2 inh inactive.
For CCC/C=C/c1ccc(CN2C(C(C)C)C(=O)N(Cc3cn(CC4CCCCC4)nn3)CCS2(=O)=O)cc1 (stereo not drawn) the results were HIV Env fusion 68.2, PAX8 reporter inactive, Shn3 3UTR inh inactive, N-glyco inh inactive and LMP1 NFkB inh inactive.
